Out of some 6,200 compounds screened, about 2,900 (47%) were called active. No stated cut-off is given here; in the data, active means inhibition above about 50%; inactive means the rest. The set was probably picked from earlier hits. This is one part of the list.
assay: Mycobacterium tuberculosis growth inhibition, primary screen (AID 1259343); conditions: inhibition: at 10 µM, hits give high values; outcome: 10 uM

| SMILES | inhibition |
| --- | --- |
| COCC(C)NC(=O)CCc1nnc(CCC2CCCCC2)o1 (stereo unspecified) | inactive |
| CN(C1CCCCC1)S(=O)(=O)N1CCCC(c2nc(-c3cccc(F)c3)no2)C1 (stereo unspecified) | 33.1% (inactive) |
| O=C1CCC(=O)N1OCCOc1cccc(Oc2ccccc2)c1 | 72% (active) |
| CC(=O)c1ccc(C(=O)Nc2sc3c(c2-c2nc4ccccc4s2)CCN(C)C3)cc1 | 83.8% (active) |
| COc1cc(/C=C/C(=O)O)ccc1O | 37.7% (inactive) |
| CCCc1nc(C(=O)N2C[C@H]3CC=CC[C@H]3C2)cs1 | 58.6% (active) |
| Cc1cnn(CCc2nc(-c3cc(Br)cs3)no2)c1 | 36.5% (inactive) |
| O=C(CSc1nnc(SCc2ccccc2)s1)NN=Cc1ccc([N+](=O)[O-])cc1 | 83.1% (active) |
| CN1CC(=O)N(CCCC(=O)Nc2ccc(OCc3ccccc3)cc2)C1=O | 93.5% (active) |
| Cc1ccc(SCCCCN2C(=O)NC(C)(C)C2=O)cc1 | -48.6% (inactive) |
| Nc1nnc(SCC(=O)c2ccc(OCc3ccccc3)cc2)s1 | 86.1% (active) |
| O=C(Nc1cc(F)ccc1F)c1ccc(NC(=O)C2CC2)s1 | 23.9% (inactive) |
| COc1ccc(NC(=O)CSc2n[nH]c(C3CC3)n2)cc1 | 78.8% (active) |
| S=c1nnc2c3ccccc3[nH]c2n1CCc1ccccc1 | 18% (inactive) |
| O=[N+]([O-])c1cccc2nsnc12 | -16% (inactive) |
| COc1ccc(C(=O)C=Cc2ccc(Br)cc2F)c(OC)c1 | -5.68% (inactive) |
| CCOc1ccc(C=C2N=C(C(C)(C)C)OC2=O)cc1OC | 23.4% (inactive) |
| CC(C)c1ccc(-c2noc(CN(C)c3ccccc3)n2)cc1 | 63.2% (active) |
| O=C1OCC(CO)(CO)N=C1NNc1ccc([N+](=O)[O-])cc1 | -25.1% (inactive) |
| CNC(C)c1ccc(Sc2ccc(C(C)C)cc2)c(F)c1 (stereo unspecified) | 67% (active) |
| Cc1ccc(OCCN(C)Cc2nc(-c3cccc(Cl)c3)no2)cc1 | 35% (inactive) |
| CCc1cc2c(=O)n(CCC(C)C)c(=S)[nH]c2s1 | -39.7% (inactive) |
| CC(C)CCNCC(O)CON=C1c2ccccc2-c2ccccc21 (stereo unspecified) | 84.8% (active) |
| Cc1nc(SCC(=O)N2CCCCC2C)c2c3c(sc2n1)CCCC3 (stereo unspecified) | 51.5% (active) |
| CC(C)N(C(=O)/C=C/c1c(Cl)cccc1Cl)C(C)C | 47.8% (inactive) |
| CC(C)C1(CNC(=O)c2ccc(Br)s2)CC1 | 95.1% (active) |

| SMILES | inhibition |
| --- | --- |
| COc1cccc(C(=O)Nc2cc(C)nn2-c2nc(C)cc(=O)[nH]2)c1OC | 101% (active) |
| CC(C)Oc1ccc(C(=O)NCc2cccs2)cc1 | 34.9% (inactive) |
| c1ccc(CSc2ncnc3c2nnn3Cc2ccccc2)cc1 | -43.1% (inactive) |
| Nc1cc([N+](=O)[O-])ccc1NS(=O)(=O)c1ccc(Cl)cc1 | -52.1% (inactive) |
| NC(=O)C1CN(C2CCCCc3ccccc32)CCO1 (stereo unspecified) | 49.4% (inactive) |
| O=C1NC(=S)C(=Cc2ccc(-c3nc4ccccc4s3)o2)S1 | 77.4% (active) |
| N#CC(C(=O)COc1cc(F)ccc1F)c1nc2ccccc2s1 (stereo unspecified) | 91.5% (active) |
| O=c1ccc(-c2ccco2)nn1Cc1cccc2ccccc12 | 37% (inactive) |
| N#Cc1ccc(C=Nn2c(-c3ccc(F)cc3)csc2=Nc2cccnc2)cc1 | 97.7% (active) |
| Cc1cccc(Nc2nnc(-c3ccncc3)o2)c1 | -7.46% (inactive) |
| COCc1ccc(C(=O)N2CCCC(Nc3ccc(C(C)C)cc3)C2)s1 (stereo unspecified) | 21.9% (inactive) |
| Cc1ccc2oc(CN3CCN(c4cc(N)nc(N)n4)CC3)c(C)c2c1 | 34.6% (inactive) |
| c1ccc(Cc2nc(CCOc3ccccc3)n[nH]2)cc1 | 36.5% (inactive) |
| CCOc1ccccc1C(=O)Nc1cc(C)nn1-c1nc(C)cc(=O)[nH]1 | 101% (active) |
| CCCc1cc(=O)[nH]c(-n2nc(C)cc2NC(=O)c2ccc(OC)cc2)n1 | -40.9% (inactive) |
| O=[N+]([O-])c1cc(S(=O)(=O)Nc2cc(Cl)ccc2-n2cncn2)ccc1Cl | 67.4% (active) |
| Nc1ccc(Cl)c(-c2nc3ccccc3o2)c1 | -33.1% (inactive) |
| COc1ccc(C2(C(=O)Nc3nc(C)c(C)s3)CCCCC2)cc1 | 91.6% (active) |
| COc1cccc(NC(=O)N2CCN(CCCOC(c3ccc(Cl)cc3)c3ccc(Cl)cc3)CC2)c1 | 15.9% (inactive) |
| CCCC(C)C1(CC)C(=O)NC(=S)NC1=O (stereo unspecified) | 32.6% (inactive) |
| O=S(=O)(Nc1cccc(Br)c1)c1ccc(Br)s1 | 97.3% (active) |
| CCCc1cc(=O)[nH]c(-n2nc(C)cc2NC(=O)c2cccc(C(F)(F)F)c2)n1 | 91.4% (active) |
| Cc1ccc(C2(CCN)CCOC(C(C)C)C2)cc1 (stereo unspecified) | 80.7% (active) |
| CC(C)c1cc2c(c(O)c1O)[C@@]1(C(=O)O)CCCC(C)(C)C1CC2 (stereo partly specified) | 48.2% (inactive) |
| CCC(=O)C1=C(c2ccc(Br)cc2)N(C(=O)CC)n2cnnc2S1 | 8.79% (inactive) |
| COc1ccc(OCCSc2nnnn2-c2ccc(OC)cc2)cc1 | -17.4% (inactive) |

| SMILES | inhibition |
| --- | --- |
| O=C1C(=Cc2ccc(OC(F)F)cc2OC(F)F)Oc2cc(O)ccc21 | 56.9% (active) |
| O=[N+]([O-])c1ccc(-c2nc(N=Nc3ccc(O)cc3)n[nH]2)cc1 | 84.3% (active) |
| c1ccc(N2CCC(=NC3=NCCCCC3)N2)cc1 | 4.7% (inactive) |
| CCCCN(CCCC)c1nc(OC)nc(-n2nnc(C(C)=O)c2C)n1 | 15% (inactive) |
| COc1ccc(OCc2cc(C(=O)NCc3cccc(F)c3)no2)c(Cl)c1 | 34.7% (inactive) |
| COc1cc(C=Nc2ccc(I)cc2)cc(OC)c1OC | 75.7% (active) |
| COCc1cccc(C(=O)Nc2nc(C3CC3)cs2)c1 | 5.98% (inactive) |
| CCCCn1c(=O)[nH]c(=O)c2c1nc(COC(=O)C1CC1)n2C | 12.4% (inactive) |
| Cc1[nH]c2ccccc2c1N=Nc1ccc(F)cc1 | 11.2% (inactive) |
| COc1cccc(CC(=O)N2CCOC(COc3ccc(Cl)c(C)c3)C2)c1 (stereo unspecified) | 4.53% (inactive) |
| CN(CCNC(=O)C1(C)CC1(Cl)Cl)C1CC1 (stereo unspecified) | -9.78% (inactive) |
| CCCSc1nnc(-c2c(Cl)c(CC)nn2C)s1 | 52.5% (active) |
| CC(C)c1nnc2sc(C3CCc4ccccc4C3)nn12 (stereo unspecified) | 43.3% (inactive) |
| CCCc1cnc(-c2ccc(C)c3ncccc23)nc1 | 8.84% (inactive) |
| Cc1ccc(S(=O)(=O)Nc2ccc(Br)cc2Br)c(C)c1 | 50.7% (active) |
| Cc1ccc(C)c2c(C)c(C(=O)NCC3(C)CCCO3)oc12 (stereo unspecified) | 38.4% (inactive) |
| COC(=O)C1=C(C(=O)OC)C2=S(SC(c3ccc(OC)cc3)=C2)S1 (stereo unspecified) | 7.91% (inactive) |
| C=CCNC(=O)c1cccc(I)c1 | -37.8% (inactive) |
| O=C(CN1CCN(CCC23CC4CC(CC(C4)C2)C3)CC1)N1CCCCC1 | 9.26% (inactive) |
| Oc1ccc(Nc2nc(N3CCCC3)c3ccccc3n2)cc1 | 83.1% (active) |
| NC(N)=NCc1ccc(Cl)cc1Cl | 74.4% (active) |
| O=C(NCc1ccc2c(c1)OCO2)c1cccs1 | 52.8% (active) |
| NC(=S)COc1ccccc1 | 65.4% (active) |
| Cc1cc(Nc2cccc(=O)[nH]2)n(-c2ccc(Cl)c(Cl)c2)n1 | 49.9% (inactive) |
| COc1cccc(C=CC(=O)c2cccc(N3CCOCC3)c2)c1 | 44.4% (inactive) |
| O=c1[nH]c(NCCO)nc2c1C1(CCCC1)Cc1ccccc1-2 | 3.77% (inactive) |

| SMILES | inhibition |
| --- | --- |
| COCCN=c1scc(-c2ccc(OC(F)F)cc2)n1N=CC1CC2C=CC1C2 (stereo unspecified) | 101% (active) |
| O=c1nc(SCc2cccc(C(F)(F)F)c2)nc2ccccn12 | -26.8% (inactive) |
| O=C(c1ccc(Oc2ccccc2)cc1)C1CCCN(C(=O)c2ccc3nccnc3c2)C1 (stereo unspecified) | 56% (active) |
| Cc1cc(C)nc(SCc2cc(=O)n3[nH]c(C)c(-c4ccccc4)c3n2)n1 | 100% (active) |
| Clc1ccccc1CSc1nnc(-c2ccc3c(c2)OCO3)o1 | 1.82% (inactive) |
| COc1ccc(NC(=O)c2ccc3c(c2)NC(=O)C(C)S3)cc1 (stereo unspecified) | 57.4% (active) |
| COc1cc(C)c(CN(C)C(=O)CCl)cc1OC | -15.9% (inactive) |
| CC1C/C(=C\c2cccnc2)C(=O)/C(=C/c2cccnc2)C1 (stereo unspecified) | 63% (active) |
| COc1cccc(NC(=O)c2c[nH]c3c(c(C)nn3-c3ccccc3)c2=O)c1 | 90.4% (active) |
| O=C(c1cc(-c2cccs2)on1)N1CCCC1 | 51.3% (active) |
| COc1cc(NC(=O)c2ccc3c(c2)NC(=O)CS3)cc(OC)c1 | 62.6% (active) |
| CN(CCOc1ccccc1)C(=O)c1cc(COc2c(F)cccc2F)on1 | 84.2% (active) |
| Cc1[nH]n(-c2ccccc2)c(=O)c1N=Nc1c(C)n(C)n(-c2ccccc2)c1=O | 94.3% (active) |
| O=C(Nc1ccc(-c2ccco2)cc1)C1CCCN(Cc2coc3ccccc3c2=O)C1 (stereo unspecified) | 31.3% (inactive) |
| COc1cc2c(cc1OC)CN(C(=O)CCl)CC2 | 83.7% (active) |
| O=C(NC(C1CC1)C1CC1)C1CC(c2ccc(Cl)s2)=NO1 (stereo unspecified) | -31.9% (inactive) |
| Cc1[nH]n(-c2nc3ccccc3s2)c(=O)c1C=NC(C)c1ccccc1 (stereo unspecified) | 86.9% (active) |
| S=c1sc2c(Cl)ncnc2n1-c1ccccc1 | 60.9% (active) |
| OC(C#CCC(O)c1ccccc1)c1ccccc1 (stereo unspecified) | 101% (active) |
| COC(=O)c1ccc(-c2noc(CN3CCCN(C(=O)c4ccco4)CC3)n2)cc1 | 84.3% (active) |
| Cc1ccc(/C=C2\CNC/C(=C\c3ccc(C)cc3)C2=O)cc1 | 27.8% (inactive) |
| COc1ccc(-c2cnoc2-c2ccc(OC)cc2O)cc1 | -32.9% (inactive) |
| Cc1cc(NC(=O)c2ccco2)n(-c2nc3c(c(=O)[nH]2)CCC3)n1 | 101% (active) |
